# The full list was thinned out, with the strongest signals kept by preference.
# B1: CrataBL (Crataeva tapia), C0HJA4 (protein)
# chain: AILTGVPYYILPSTSRAGFSPDNLRKNTSQLSCPLDLITQLRFPRRIGVPVIFTPQNSSLKVVPLSHNLNIHTCSDLWFCPESKIWTVKSSLTHGGSVVTTGGTFRSLGSWFRIERHGDSYKLVHCPRGSTPCRDVGIETVGGGGRRYLAPRDRPLAVRFTRASG
# Experiments:
# Test in all cases: glycan array binding signal (z-score within array); higher = stronger binding
# Settings in all cases: glycan notation: IUPAC condensed, linker removed
# [1] = target: Fuc(a1-2)Gal(b1-3)GlcNAc(b1-3)GalNAc
# In short: (§1)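 Arrays were curated from the Consortium for Functional Glycomics database, 3228 in total, and kept only where the protein sequence was available. Binding is expressed as a within-array Z-score. This score was averaged across arrays of the same protein sequence at different concentrations or buffers and across linkers, and negative values can be read as non-binding.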
# Fuc(a1-2)Gal(b1-4)GlcNAc = target: Fuc(a1-2)Gal(b1-4)GlcNAc
# In short: as §1
# [2] = target: Fuc(a1-2)Gal(b1-4)GlcNAc(b1-3)Gal(b1-4)GlcNAc
# In short: as §1
# [3] = target: Fuc(a1-2)Gal6S(b1-3)GlcNAc6S
# In short: as §1
# [4] = target: Fuc(a1-2)[Gal(a1-3)]Gal(b1-4)[Fuc(a1-3)]GlcNAc(b1-3)GalNAc
# In short: as §1
# [5] = target: Fuc(a1-2)[GalNAc(a1-3)]Gal(b1-4)GlcNAc(b1-2)Man
# In short: as §1
# [6] = target: Fuc(a1-3)[Gal(b1-4)]GlcNAc(b1-2)Man(a1-3)[Fuc(a1-3)[Gal(b1-4)]GlcNAc(b1-2)Man(a1-6)]Man(b1-4)GlcNAc(b1-4)GlcNAc
# In short: as §1
# [7] = target: Fuc(a1-3)[Gal(b1-4)]GlcNAc(b1-6)[Gal(b1-3)GlcNAc(b1-3)]Gal(b1-4)Glc
# In short: as §1
# [8] = target: Fuc(a1-3)[GalNAc(b1-4)]GlcNAc6S
# In short: as §1
# [9] = target: Gal(a1-3)Gal(b1-3)GlcNAc(b1-3)GalNAc
# In short: as §1
# Gal(a1-3)Gal(b1-4)Glc = target: Gal(a1-3)Gal(b1-4)Glc
# In short: as §1
# [10] = target: Gal(a1-4)Gal(b1-3)GlcNAc(b1-2)Man(a1-3)[Gal(a1-4)Gal(b1-3)GlcNAc(b1-2)Man(a1-6)]Man(b1-4)GlcNAc(b1-4)GlcNAc
# In short: as §1
# Gal(b1-3)GlcNAc(b1-2)Man = target: Gal(b1-3)GlcNAc(b1-2)Man
# In short: as §1
# [11] = target: Gal(b1-3)[Fuc(a1-4)]GlcNAc(b1-3)Gal(b1-3)[Fuc(a1-4)]GlcNAc
# In short: as §1
# [12] = target: Gal(b1-3)[Neu5Ac(b2-6)]GalNAc
# In short: as §1
# [13] = target: Gal(b1-4)GlcNAc(b1-2)Man(a1-3)[Gal(b1-4)GlcNAc(b1-2)Man(a1-6)][GlcNAc(b1-4)]Man(b1-4)GlcNAc(b1-4)[Fuc(a1-6)]GlcNAc
# In short: as §1
# [14] = target: Gal(b1-4)GlcNAc(b1-2)[Gal(b1-4)GlcNAc(b1-4)]Man(a1-3)[GlcNAc(b1-4)][Gal(b1-4)GlcNAc(b1-2)Man(a1-6)]Man(b1-4)GlcNAc(b1-4)GlcNAc
# In short: as §1
# [15] = target: Gal(b1-4)GlcNAc(b1-3)Gal(b1-4)GlcNAc(b1-2)Man(a1-3)[Gal(b1-4)GlcNAc(b1-3)Gal(b1-4)GlcNAc(b1-2)Man(a1-6)]Man(b1-4)GlcNAc(b1-4)[Fuc(a1-6)]GlcNAc
# In short: as §1
# [16] = target: Gal(b1-4)GlcNAc(b1-3)Gal(b1-4)GlcNAc(b1-3)Gal(b1-4)GlcNAc(b1-3)Gal(b1-4)GlcNAc(b1-3)Gal(b1-4)GlcNAc(b1-2)Man(a1-3)[Gal(b1-4)GlcNAc(b1-3)Gal(b1-4)GlcNAc(b1-3)Gal(b1-4)GlcNAc(b1-3)Gal(b1-4)GlcNAc(b1-3)Gal(b1-4)GlcNAc(b1-2)Man(a1-6)]Man(b1-4)GlcNAc(b1-4)GlcNAc
# In short: as §1
# [17] = target: Gal(b1-4)GlcNAc(b1-3)Gal(b1-4)GlcNAc(b1-3)Gal(b1-4)GlcNAc(b1-3)Gal(b1-4)GlcNAc(b1-3)Gal(b1-4)GlcNAc(b1-2)Man(a1-3)[Gal(b1-4)GlcNAc(b1-3)Gal(b1-4)GlcNAc(b1-3)Gal(b1-4)GlcNAc(b1-3)Gal(b1-4)GlcNAc(b1-3)Gal(b1-4)GlcNAc(b1-2)Man(a1-6)]Man(b1-4)GlcNAc(b1-4)[Fuc(a1-6)]GlcNAc
# In short: as §1
# [18] = target: Gal(b1-4)GlcNAc(b1-6)[Gal(b1-4)GlcNAc(b1-3)]GalNAc
# In short: as §1
# Gal3S(b1-4)GlcNAc = target: Gal3S(b1-4)GlcNAc
# In short: as §1
# [19] = target: Gal3S(b1-4)[Fuc(a1-3)]GlcNAc6S
# In short: as §1
# Gal3S4S(b1-4)GlcNAc = target: Gal3S4S(b1-4)GlcNAc
# In short: as §1
# Gal3S6S(b1-4)GlcNAc = target: Gal3S6S(b1-4)GlcNAc
# In short: as §1
# Gal3S6S(b1-4)GlcNAc6S = target: Gal3S6S(b1-4)GlcNAc6S
# In short: as §1
# Gal6S(b1-3)GlcNAc6S = target: Gal6S(b1-3)GlcNAc6S
# In short: as §1
# Gal6S(b1-4)Glc6S = target: Gal6S(b1-4)Glc6S
# In short: as §1
# Gal6S(b1-4)GlcNAc6S = target: Gal6S(b1-4)GlcNAc6S
# In short: as §1
# [20] = target: GalNAc3S(b1-4)[Fuc(a1-3)]GlcNAc
# In short: as §1
# GalNAc4S6S(b1-4)GlcNAc = target: GalNAc4S6S(b1-4)GlcNAc
# In short: as §1
# [21] = target: GlcNAc(a1-4)Gal(b1-3)GlcNAc
# In short: as §1
# [22] = target: GlcNAc(b1-2)Man(a1-3)[GlcNAc(b1-4)][GlcNAc(b1-2)Man(a1-6)]Man(b1-4)GlcNAc(b1-4)GlcNAc
# In short: as §1
# [23] = target: GlcNAc(b1-3)Gal(b1-4)GlcNAc(b1-3)Gal(b1-4)GlcNAc(b1-2)Man(a1-3)[GlcNAc(b1-3)Gal(b1-4)GlcNAc(b1-3)Gal(b1-4)GlcNAc(b1-2)Man(a1-6)]Man(b1-4)GlcNAc(b1-4)[Fuc(a1-6)]GlcNAc
# In short: as §1
# [24] = target: GlcNAc(b1-4)GlcNAc(b1-4)GlcNAc(b1-4)GlcNAc(b1-4)GlcNAc
# In short: as §1
# [25] = target: GlcNAc(b1-4)[GlcNAc(b1-6)]GalNAc
# In short: as §1
# Kdn(a2-3)Gal(b1-3)GalNAc = target: Kdn(a2-3)Gal(b1-3)GalNAc
# In short: as §1
# Kdn(a2-3)Gal(b1-4)Glc = target: Kdn(a2-3)Gal(b1-4)Glc
# In short: as §1
# Man(a1-2)Man(a1-3)Man = target: Man(a1-2)Man(a1-3)Man
# In short: as §1
# [26] = target: Neu5Ac(a2-3)Gal(b1-3)GalNAc
# In short: as §1
# [27] = target: Neu5Ac(a2-3)Gal(b1-3)GlcNAc(b1-4)Gal(b1-4)Glc
# In short: as §1
# [28] = target: Neu5Ac(a2-3)Gal(b1-4)GlcNAc(b1-2)[Neu5Ac(a2-3)Gal(b1-4)GlcNAc(b1-6)]Man(a1-6)[Neu5Ac(a2-3)Gal(b1-4)GlcNAc(b1-2)Man(a1-3)][GlcNAc(b1-4)]Man(b1-4)GlcNAc(b1-4)GlcNAc
# In short: as §1
# [29] = target: Neu5Ac(a2-3)Gal(b1-4)GlcNAc(b1-3)Gal(b1-4)GlcNAc(b1-3)Gal(b1-4)GlcNAc
# In short: as §1
# [30] = target: Neu5Ac(a2-3)Gal(b1-4)GlcNAc(b1-3)Gal(b1-4)GlcNAc(b1-3)Gal(b1-4)GlcNAc(b1-2)Man(a1-3)[Neu5Ac(a2-3)Gal(b1-4)GlcNAc(b1-3)Gal(b1-4)GlcNAc(b1-3)Gal(b1-4)GlcNAc(b1-2)Man(a1-6)]GalNAc
# In short: as §1
# [31] = target: Neu5Ac(a2-3)Gal(b1-4)GlcNAc(b1-3)[Neu5Ac(a2-3)Gal(b1-4)GlcNAc(b1-6)]GalNAc
# In short: as §1
# [32] = target: Neu5Ac(a2-3)Gal(b1-4)GlcNAc6S
# In short: as §1
# [33] = target: Neu5Ac(a2-3)Gal(b1-4)[Fuc(a1-3)]GlcNAc(b1-3)Gal
# In short: as §1
# [34] = target: Neu5Ac(a2-3)Gal(b1-4)[Fuc(a1-3)]GlcNAc(b1-3)Gal(b1-4)[Fuc(a1-3)]GlcNAc(b1-3)Gal(b1-4)[Fuc(a1-3)]GlcNAc
# In short: as §1
# [35] = target: Neu5Ac(a2-6)Gal(b1-4)GlcNAc(b1-2)Man(a1-6)[Gal(b1-4)GlcNAc(b1-2)Man(a1-3)]Man(b1-4)GlcNAc(b1-4)GlcNAc
# In short: as §1
# [36] = target: Neu5Ac(a2-8)Neu5Ac(a2-3)[GalNAc(b1-4)]Gal(b1-4)Glc
# In short: as §1
# [37] = target: Neu5Ac(b2-6)Gal(b1-4)GlcNAc
# In short: as §1
binder,measurement,setting,value
B1,glycan array binding signal (z-score),[1],-0.444
same,glycan array binding signal (z-score),Fuc(a1-2)Gal(b1-4)GlcNAc,-0.486
same,glycan array binding signal (z-score),[2],-0.497
same,glycan array binding signal (z-score),[3],5.81
same,glycan array binding signal (z-score),[4],-0.054
same,glycan array binding signal (z-score),[5],-0.507
same,glycan array binding signal (z-score),[6],-0.41
same,glycan array binding signal (z-score),[7],-0.443
same,glycan array binding signal (z-score),[8],0.386
same,glycan array binding signal (z-score),[9],-0.383
same,glycan array binding signal (z-score),Gal(a1-3)Gal(b1-4)Glc,-0.243
same,glycan array binding signal (z-score),[10],-0.451
same,glycan array binding signal (z-score),Gal(b1-3)GlcNAc(b1-2)Man,-0.207
same,glycan array binding signal (z-score),[11],-0.412
same,glycan array binding signal (z-score),[12],-0.333
same,glycan array binding signal (z-score),[13],-0.533
same,glycan array binding signal (z-score),[14],-0.465
same,glycan array binding signal (z-score),[15],-0.376
same,glycan array binding signal (z-score),[16],-0.247
same,glycan array binding signal (z-score),[17],-0.276
same,glycan array binding signal (z-score),[18],-0.237
same,glycan array binding signal (z-score),Gal3S(b1-4)GlcNAc,-0.021
same,glycan array binding signal (z-score),[19],5.22
same,glycan array binding signal (z-score),Gal3S4S(b1-4)GlcNAc,2.38
same,glycan array binding signal (z-score),Gal3S6S(b1-4)GlcNAc,3.14
same,glycan array binding signal (z-score),Gal3S6S(b1-4)GlcNAc6S,11.7
same,glycan array binding signal (z-score),Gal6S(b1-3)GlcNAc6S,6.61
same,glycan array binding signal (z-score),Gal6S(b1-4)Glc6S,2.96
same,glycan array binding signal (z-score),Gal6S(b1-4)GlcNAc6S,5.29
same,glycan array binding signal (z-score),[20],0.423
same,glycan array binding signal (z-score),GalNAc4S6S(b1-4)GlcNAc,5.23
same,glycan array binding signal (z-score),[21],-0.374
same,glycan array binding signal (z-score),[22],-0.23
same,glycan array binding signal (z-score),[23],-0.076
same,glycan array binding signal (z-score),[24],-0.186
same,glycan array binding signal (z-score),[25],-0.434
same,glycan array binding signal (z-score),Kdn(a2-3)Gal(b1-3)GalNAc,0.64
same,glycan array binding signal (z-score),Kdn(a2-3)Gal(b1-4)Glc,0.084
same,glycan array binding signal (z-score),Man(a1-2)Man(a1-3)Man,-0.472
same,glycan array binding signal (z-score),[26],0.131
same,glycan array binding signal (z-score),[27],-0.112
same,glycan array binding signal (z-score),[28],-0.386
same,glycan array binding signal (z-score),[29],-0.389
same,glycan array binding signal (z-score),[30],2.17
same,glycan array binding signal (z-score),[31],0.163
same,glycan array binding signal (z-score),[32],2.07
same,glycan array binding signal (z-score),[33],-0.448
same,glycan array binding signal (z-score),[34],-0.51
same,glycan array binding signal (z-score),[35],0.067
same,glycan array binding signal (z-score),[36],0.475
same,glycan array binding signal (z-score),[37],-0.387
